The text below walks through data of PubChem BioAssay (EPA / NIEHS).

Calls of active or inactive are those of the source. Rule for the calls: active = hit-call score of the fitted dose curve at least 0.9, where 1 is the maximum; inconclusive = response in the unintended direction; inactive = score below 0.9.

Chain of Peroxisome proliferator-activated receptor gamma (Homo sapiens) (P37231 whole entry, looked up, the tested form may be a part): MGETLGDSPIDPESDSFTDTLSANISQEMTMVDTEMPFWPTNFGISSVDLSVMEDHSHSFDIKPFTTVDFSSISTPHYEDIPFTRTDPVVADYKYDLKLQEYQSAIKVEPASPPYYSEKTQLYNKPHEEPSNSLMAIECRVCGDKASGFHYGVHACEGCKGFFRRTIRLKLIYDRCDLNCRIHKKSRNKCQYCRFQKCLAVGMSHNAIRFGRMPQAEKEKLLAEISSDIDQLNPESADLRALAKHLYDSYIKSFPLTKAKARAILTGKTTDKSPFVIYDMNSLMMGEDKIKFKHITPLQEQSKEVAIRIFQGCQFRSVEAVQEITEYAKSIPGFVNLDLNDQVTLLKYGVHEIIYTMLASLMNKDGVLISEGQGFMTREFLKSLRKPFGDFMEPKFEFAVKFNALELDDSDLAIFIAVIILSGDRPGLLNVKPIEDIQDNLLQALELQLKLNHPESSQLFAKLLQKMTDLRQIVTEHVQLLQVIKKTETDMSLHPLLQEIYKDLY

The target in this assay is Peroxisome proliferator-activated receptor gamma (Homo sapiens) (UniProt P37231). As to the kind of experiment: OT_PPARg_PPARgSRC1_1440: Odyssey Thera (OT) 24-hour Protein-Complementation Assay for Peroxisome Proliferator-activated Receptor Gamma/ SRC-1 Co-activator (AID 2283388).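 Note: nuclear to cytoplasmic ratio of reconstituted Venus YFP fluorescence in fixed imaged cells.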 In a few lines:
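Readout is the 488 nm N/C fluorescence ratio from fixed, Draq5-stained HEK293T cells after 24 h compound exposure. Cells carried transiently transfected PPARg and SRC-1 fused to Venus fragments, transfected 48 h before treatment.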
For `O=C(OC1CCCCC1)c1ccccc1C(=O)OC1CCCCC1`, the outcome was inactive.
Next, `Clc1ccc(COC(Cn2ccnc2)c2ccc(Cl)cc2Cl)cc1` (centres undefined): “inactive”; `C[C@H]1CCCC(=O)CCC/C=C/c2cc(O)cc(O)c2C(=O)O1`: “inactive”; `ClC1(Cl)C2(Cl)C3(Cl)C4(Cl)C(Cl)(Cl)C5(Cl)C3(Cl)C1(Cl)C5(Cl)C24Cl` (centres undefined): “inactive”.
